# Reference: ChEMBL document CHEMBL1961873, “Compounds: GSK PKIS; Assays: Nanosyn kinase panel” (2012)
# Legend:
# [1] = target: Sphingosine kinase 1 (Homo sapiens) (UniProt Q9NYA1); details: at 1 µM;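 further: mean SPHK1 inhibition value reported from the GSK PKIS kinase panel screen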
# [2] = target: T1, Sphingosine kinase 2 (Homo sapiens) (UniProt Q9NRA0); details: at 0.1 µM
# T1 sequence (whole entry): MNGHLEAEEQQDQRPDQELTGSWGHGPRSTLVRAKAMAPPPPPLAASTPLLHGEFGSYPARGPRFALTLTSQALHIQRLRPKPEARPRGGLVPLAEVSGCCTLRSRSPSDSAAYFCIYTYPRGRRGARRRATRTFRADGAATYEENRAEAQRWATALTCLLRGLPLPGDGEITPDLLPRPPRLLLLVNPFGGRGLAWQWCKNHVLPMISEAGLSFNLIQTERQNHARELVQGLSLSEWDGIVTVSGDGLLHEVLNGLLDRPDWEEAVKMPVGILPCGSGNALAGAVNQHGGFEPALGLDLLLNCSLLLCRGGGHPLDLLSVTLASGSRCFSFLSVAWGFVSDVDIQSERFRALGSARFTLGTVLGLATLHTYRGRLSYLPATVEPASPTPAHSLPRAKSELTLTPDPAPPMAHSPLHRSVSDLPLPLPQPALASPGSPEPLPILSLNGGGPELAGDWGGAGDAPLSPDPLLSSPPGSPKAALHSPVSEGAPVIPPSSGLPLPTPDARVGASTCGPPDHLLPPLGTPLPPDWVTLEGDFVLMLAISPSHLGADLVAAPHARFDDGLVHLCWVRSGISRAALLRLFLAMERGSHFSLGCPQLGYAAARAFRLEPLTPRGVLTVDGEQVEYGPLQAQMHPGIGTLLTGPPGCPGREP
# [3] = target: T1, Sphingosine kinase 2 (Homo sapiens); details: at 1 µM
# [4] = target: Casein kinase II subunit alpha (Homo sapiens) (UniProt P68400); details: at 0.1 µM
# [5] = target: Casein kinase II subunit alpha (Homo sapiens) (UniProt P68400); details: at 1 µM
# [6] = target: T2, Inhibitor of nuclear factor kappa-B kinase subunit alpha (Homo sapiens) (UniProt O15111); details: at 0.1 µM
# T2 sequence (whole entry): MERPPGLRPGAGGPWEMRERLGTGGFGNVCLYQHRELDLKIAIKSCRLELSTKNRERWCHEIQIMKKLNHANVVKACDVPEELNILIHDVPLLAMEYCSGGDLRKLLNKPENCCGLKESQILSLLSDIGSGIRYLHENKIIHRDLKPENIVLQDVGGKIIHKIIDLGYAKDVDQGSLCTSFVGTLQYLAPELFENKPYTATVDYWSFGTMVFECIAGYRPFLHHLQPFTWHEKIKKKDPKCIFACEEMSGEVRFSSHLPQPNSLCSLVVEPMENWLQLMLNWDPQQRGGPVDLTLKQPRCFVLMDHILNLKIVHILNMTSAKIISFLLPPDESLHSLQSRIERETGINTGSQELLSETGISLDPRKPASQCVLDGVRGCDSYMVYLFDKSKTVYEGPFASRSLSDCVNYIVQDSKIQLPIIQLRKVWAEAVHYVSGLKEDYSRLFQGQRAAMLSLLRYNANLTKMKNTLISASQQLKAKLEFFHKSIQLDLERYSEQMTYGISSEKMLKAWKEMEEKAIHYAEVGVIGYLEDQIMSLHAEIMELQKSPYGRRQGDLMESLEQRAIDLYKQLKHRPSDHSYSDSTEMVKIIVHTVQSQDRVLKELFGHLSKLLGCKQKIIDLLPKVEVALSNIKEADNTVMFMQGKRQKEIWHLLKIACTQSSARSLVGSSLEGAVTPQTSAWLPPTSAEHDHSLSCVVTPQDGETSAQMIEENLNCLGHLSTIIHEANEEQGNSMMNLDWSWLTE
# [7] = target: T2, Inhibitor of nuclear factor kappa-B kinase subunit alpha (Homo sapiens); details: at 1 µM
# [8] = target: T3, Inhibitor of nuclear factor kappa-B kinase subunit beta (Homo sapiens) (UniProt O14920); details: at 0.1 µM
# T3 sequence (whole entry): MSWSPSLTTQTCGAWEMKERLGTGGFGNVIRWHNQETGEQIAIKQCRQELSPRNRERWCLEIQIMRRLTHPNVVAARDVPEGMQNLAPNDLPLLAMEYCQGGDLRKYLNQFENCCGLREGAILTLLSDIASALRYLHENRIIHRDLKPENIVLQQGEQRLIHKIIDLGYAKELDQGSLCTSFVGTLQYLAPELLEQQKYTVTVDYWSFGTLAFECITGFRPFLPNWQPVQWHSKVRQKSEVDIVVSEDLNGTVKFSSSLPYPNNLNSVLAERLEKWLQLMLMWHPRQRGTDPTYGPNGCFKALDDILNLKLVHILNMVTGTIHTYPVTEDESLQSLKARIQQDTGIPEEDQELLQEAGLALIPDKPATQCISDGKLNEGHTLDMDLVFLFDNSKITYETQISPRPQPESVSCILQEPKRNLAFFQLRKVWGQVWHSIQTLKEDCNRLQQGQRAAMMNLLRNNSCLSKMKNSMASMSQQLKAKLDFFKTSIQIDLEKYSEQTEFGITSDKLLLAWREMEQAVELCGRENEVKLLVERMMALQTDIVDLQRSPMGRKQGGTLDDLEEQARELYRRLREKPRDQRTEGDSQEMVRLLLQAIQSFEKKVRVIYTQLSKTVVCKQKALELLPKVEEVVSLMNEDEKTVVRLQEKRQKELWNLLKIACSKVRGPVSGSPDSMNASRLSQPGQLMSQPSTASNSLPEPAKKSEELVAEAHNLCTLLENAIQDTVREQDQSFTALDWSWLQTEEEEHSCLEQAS
# [9] = target: T3, Inhibitor of nuclear factor kappa-B kinase subunit beta (Homo sapiens); details: at 1 µM
# [10] = target: T4, Inhibitor of nuclear factor kappa-B kinase subunit epsilon (Homo sapiens) (UniProt Q14164); details: at 0.1 µM
# T4 sequence (whole entry): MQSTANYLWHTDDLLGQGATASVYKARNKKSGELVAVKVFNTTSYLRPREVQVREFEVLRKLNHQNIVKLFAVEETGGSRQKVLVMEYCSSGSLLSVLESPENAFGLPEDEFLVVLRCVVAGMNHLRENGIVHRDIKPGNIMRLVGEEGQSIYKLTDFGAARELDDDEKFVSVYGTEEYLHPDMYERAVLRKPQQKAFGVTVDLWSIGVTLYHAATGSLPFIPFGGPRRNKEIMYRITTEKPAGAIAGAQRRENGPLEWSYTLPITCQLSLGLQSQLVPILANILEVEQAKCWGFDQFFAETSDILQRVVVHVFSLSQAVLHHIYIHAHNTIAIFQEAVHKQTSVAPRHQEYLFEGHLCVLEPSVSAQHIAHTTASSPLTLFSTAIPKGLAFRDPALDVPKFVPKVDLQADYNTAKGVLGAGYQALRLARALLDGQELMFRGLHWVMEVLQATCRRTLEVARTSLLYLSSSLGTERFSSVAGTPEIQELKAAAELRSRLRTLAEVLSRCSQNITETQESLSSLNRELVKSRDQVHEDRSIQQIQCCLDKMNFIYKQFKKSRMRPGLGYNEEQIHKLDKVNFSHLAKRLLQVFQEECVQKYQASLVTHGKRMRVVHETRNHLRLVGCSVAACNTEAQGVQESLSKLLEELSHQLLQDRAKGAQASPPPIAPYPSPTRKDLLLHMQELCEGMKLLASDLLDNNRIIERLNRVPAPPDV
# [11] = target: T4, Inhibitor of nuclear factor kappa-B kinase subunit epsilon (Homo sapiens); details: at 1 µM
# [12] = target: T5, Serine/threonine-protein kinase Nek1 (Homo sapiens) (UniProt Q96PY6); details: at 0.1 µM
# T5 sequence (whole entry): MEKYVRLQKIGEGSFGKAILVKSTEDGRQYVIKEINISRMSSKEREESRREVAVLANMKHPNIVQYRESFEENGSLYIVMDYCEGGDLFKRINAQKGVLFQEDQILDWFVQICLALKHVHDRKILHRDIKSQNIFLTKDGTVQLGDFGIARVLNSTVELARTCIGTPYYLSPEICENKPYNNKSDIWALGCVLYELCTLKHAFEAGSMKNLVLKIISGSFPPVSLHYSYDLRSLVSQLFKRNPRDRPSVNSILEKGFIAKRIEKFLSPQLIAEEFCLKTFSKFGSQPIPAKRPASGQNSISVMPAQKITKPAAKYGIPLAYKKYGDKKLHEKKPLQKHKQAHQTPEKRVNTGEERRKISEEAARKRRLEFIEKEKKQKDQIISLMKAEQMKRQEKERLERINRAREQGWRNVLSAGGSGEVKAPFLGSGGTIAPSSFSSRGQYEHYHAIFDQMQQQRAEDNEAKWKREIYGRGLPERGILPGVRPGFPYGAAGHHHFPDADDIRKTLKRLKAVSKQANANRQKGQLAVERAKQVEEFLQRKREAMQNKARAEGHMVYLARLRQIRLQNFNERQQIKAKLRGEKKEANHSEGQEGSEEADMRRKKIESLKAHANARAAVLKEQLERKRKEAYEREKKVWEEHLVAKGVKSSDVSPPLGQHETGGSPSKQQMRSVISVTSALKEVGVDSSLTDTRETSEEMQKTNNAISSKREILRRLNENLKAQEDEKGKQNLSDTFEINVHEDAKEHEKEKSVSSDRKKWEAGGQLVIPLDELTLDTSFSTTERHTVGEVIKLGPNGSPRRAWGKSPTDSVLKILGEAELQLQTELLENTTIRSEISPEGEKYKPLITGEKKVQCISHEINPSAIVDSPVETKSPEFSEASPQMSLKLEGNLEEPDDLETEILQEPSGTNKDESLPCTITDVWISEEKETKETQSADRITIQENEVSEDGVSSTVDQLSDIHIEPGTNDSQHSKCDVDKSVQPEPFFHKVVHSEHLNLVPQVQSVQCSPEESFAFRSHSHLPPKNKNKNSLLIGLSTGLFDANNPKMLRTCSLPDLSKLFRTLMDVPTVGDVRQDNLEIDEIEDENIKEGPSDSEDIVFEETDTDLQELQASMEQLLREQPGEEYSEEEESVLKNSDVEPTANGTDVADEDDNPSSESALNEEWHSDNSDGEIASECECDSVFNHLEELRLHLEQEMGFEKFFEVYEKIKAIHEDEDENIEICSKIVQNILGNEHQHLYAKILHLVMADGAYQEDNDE
# [13] = target: T5, Serine/threonine-protein kinase Nek1 (Homo sapiens); details: at 1 µM
# [14] = target: T6, Serine/threonine-protein kinase Nek2 (Homo sapiens) (UniProt P51955); details: at 0.1 µM
# T6 sequence (whole entry): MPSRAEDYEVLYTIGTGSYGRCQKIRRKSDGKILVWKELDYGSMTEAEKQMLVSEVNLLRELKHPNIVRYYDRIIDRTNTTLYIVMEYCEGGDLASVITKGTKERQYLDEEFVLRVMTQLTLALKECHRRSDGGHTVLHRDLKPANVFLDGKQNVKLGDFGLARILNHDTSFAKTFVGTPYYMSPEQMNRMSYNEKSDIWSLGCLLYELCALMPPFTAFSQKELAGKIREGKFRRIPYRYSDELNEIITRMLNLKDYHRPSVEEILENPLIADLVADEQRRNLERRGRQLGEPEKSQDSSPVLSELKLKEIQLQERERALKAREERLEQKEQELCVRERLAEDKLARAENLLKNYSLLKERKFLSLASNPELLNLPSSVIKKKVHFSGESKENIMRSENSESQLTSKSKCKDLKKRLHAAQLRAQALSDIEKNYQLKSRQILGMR
# [15] = target: T6, Serine/threonine-protein kinase Nek2 (Homo sapiens); details: at 1 µM
# [16] = target: Serine/threonine-protein kinase Nek6 (Homo sapiens) (UniProt Q9HC98); details: at 0.1 µM
# [17] = target: Serine/threonine-protein kinase Nek6 (Homo sapiens) (UniProt Q9HC98); details: at 1 µM
# [18] = target: Serine/threonine-protein kinase Nek7 (Homo sapiens) (UniProt Q8TDX7); details: at 0.1 µM
# [19] = target: Serine/threonine-protein kinase Nek7 (Homo sapiens) (UniProt Q8TDX7); details: at 1 µM
# [20] = target: T7, Serine/threonine-protein kinase Nek9 (Homo sapiens) (UniProt Q8TD19); details: at 0.1 µM;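 further: reported value is the mean percent inhibition of NEK9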
# T7 sequence (whole entry): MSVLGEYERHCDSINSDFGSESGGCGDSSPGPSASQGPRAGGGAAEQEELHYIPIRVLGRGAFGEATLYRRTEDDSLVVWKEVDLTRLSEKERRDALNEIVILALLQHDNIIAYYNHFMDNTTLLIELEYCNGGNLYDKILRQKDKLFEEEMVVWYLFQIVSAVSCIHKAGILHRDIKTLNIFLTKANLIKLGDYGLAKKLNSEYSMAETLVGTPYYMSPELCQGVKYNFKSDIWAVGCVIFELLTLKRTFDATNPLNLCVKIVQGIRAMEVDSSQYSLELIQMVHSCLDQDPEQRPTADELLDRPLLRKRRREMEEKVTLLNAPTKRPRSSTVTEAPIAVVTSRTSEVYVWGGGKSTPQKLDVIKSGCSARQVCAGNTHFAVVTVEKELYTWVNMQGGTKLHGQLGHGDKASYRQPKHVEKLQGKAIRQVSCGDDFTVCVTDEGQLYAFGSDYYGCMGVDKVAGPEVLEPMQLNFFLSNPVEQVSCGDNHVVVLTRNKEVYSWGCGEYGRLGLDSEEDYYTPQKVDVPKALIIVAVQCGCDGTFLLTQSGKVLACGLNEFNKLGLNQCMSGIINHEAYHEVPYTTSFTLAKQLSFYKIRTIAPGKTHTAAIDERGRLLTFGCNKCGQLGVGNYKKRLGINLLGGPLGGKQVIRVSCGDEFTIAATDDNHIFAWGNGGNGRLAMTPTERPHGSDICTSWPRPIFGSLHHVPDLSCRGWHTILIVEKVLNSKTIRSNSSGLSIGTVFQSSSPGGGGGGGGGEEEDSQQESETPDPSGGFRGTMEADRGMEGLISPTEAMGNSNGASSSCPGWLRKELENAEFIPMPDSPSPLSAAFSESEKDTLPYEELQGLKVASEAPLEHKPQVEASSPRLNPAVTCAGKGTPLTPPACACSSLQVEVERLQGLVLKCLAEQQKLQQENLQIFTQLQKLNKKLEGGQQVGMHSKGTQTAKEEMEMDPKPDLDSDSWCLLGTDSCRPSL
# Chain of Serine/threonine-protein kinase Nek7 (Homo sapiens) (Q8TDX7 whole entry, looked up): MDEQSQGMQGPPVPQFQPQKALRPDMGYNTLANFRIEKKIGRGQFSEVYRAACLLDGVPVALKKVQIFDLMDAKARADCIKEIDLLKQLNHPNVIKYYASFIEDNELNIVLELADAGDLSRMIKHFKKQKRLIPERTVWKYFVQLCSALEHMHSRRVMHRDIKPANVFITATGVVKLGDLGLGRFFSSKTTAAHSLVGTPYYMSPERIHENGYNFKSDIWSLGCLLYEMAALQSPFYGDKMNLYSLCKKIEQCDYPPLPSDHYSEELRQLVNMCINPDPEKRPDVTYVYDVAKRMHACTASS
# Chain of Casein kinase II subunit alpha (Homo sapiens) (P68400 whole entry, looked up): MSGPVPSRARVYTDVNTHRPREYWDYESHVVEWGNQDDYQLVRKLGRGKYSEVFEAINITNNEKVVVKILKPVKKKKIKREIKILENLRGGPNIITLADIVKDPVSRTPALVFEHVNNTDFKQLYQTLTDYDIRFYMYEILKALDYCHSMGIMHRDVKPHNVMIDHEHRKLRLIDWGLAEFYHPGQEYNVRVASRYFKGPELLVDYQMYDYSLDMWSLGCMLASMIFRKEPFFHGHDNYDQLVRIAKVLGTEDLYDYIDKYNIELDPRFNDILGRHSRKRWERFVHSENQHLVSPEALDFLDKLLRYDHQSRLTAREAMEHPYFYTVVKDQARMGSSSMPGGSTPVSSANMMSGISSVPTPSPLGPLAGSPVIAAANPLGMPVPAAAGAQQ
# Chain of Serine/threonine-protein kinase Nek6 (Homo sapiens) (Q9HC98 whole entry): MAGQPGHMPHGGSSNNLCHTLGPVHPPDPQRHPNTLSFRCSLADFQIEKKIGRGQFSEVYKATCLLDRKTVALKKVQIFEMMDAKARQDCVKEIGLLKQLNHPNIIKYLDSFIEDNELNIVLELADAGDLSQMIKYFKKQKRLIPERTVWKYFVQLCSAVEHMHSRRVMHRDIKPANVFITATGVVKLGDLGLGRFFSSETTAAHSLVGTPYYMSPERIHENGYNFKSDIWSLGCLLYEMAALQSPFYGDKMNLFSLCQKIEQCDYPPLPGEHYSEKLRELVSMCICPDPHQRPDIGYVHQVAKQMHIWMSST
# Chain of Sphingosine kinase 1 (Homo sapiens) (Q9NYA1 whole entry): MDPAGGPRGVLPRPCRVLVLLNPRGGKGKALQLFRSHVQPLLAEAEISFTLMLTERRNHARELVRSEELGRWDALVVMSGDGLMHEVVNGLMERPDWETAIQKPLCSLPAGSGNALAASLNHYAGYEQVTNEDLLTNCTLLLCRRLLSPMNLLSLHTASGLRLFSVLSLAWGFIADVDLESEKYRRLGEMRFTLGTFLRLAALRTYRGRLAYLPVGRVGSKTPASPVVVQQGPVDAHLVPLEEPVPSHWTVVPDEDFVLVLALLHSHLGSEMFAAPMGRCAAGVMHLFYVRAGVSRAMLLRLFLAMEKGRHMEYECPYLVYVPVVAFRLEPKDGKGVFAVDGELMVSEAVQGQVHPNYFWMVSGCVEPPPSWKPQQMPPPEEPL
smiles,measurement,setting,value
CCN1CCC(C(=O)Nc2n[nH]c3nnc(-c4cccc(F)c4F)cc23)CC1,inhibition,[1],4.91%
same,inhibition,[2],-2.69%
same,inhibition,[3],-1.5%
same,inhibition,[4],5.2%
same,inhibition,[5],-0.24%
same,inhibition,[6],-3.04%
same,inhibition,[7],3.59%
same,inhibition,[8],-4.76%
same,inhibition,[9],-2.63%
same,inhibition,[10],-2.1%
same,inhibition,[11],-0.18%
same,inhibition,[12],-1.35%
same,inhibition,[13],-0.79%
same,inhibition,[14],-0.66%
same,inhibition,[15],-0.65%
same,inhibition,[16],1.25%
same,inhibition,[17],-1.06%
same,inhibition,[18],-0.06%
same,inhibition,[19],-1.15%
same,inhibition,[20],4.77%
